Data on 73 compounds can be found in ChEMBL document CHEMBL4888484, “Replenishing the malaria drug discovery pipeline: Screening and hit evaluation of the MMV Hit Generation Library 1 (HGL1) against asexual blood stage Plasmodium falciparum ,using a nano luciferase reporter read-out” (2022).

Out of some 150,000 compounds screened, about 540 (0.36%) showed an effect of 50% or more. The sample as a whole holds a higher share of strong results than the screen did.

In the assay the test system is Plasmodium falciparum. The experiment in a line: Primary screen in NF54 nanoGlo assay, in single point, at 2uM, 72h; a lower Z score goes with more inhibition. The format is functional, Erythrocyte. The note with it: timepoint 72 hour.
Consider `CCN(CC)Cc1cnc2c(C(=O)N(C)C3Cc4ccccc4C3)cnn2c1`, for which the % Inhibition (usually the change of the read-out against control, counted positive when it falls) is on record as -6% and the Z score amounted to 0.83.

As for `Cc1ccc(CNC(=O)CN2CCN(C(=O)Nc3ccc(Cl)cc3)CC2=O)o1`, the “% Inhibition” value is given as 7% and the Z score is recorded as -1.32.

Turning to `CCN(CC)Cc1cn2ccccc2c1C#N`, the “% Inhibition” value was -12% and the Z score is 1.72.

As for `O=C(Nc1ccc(Cl)cc1)N1Cc2nc[nH]c2C[C@H]1c1nc(-c2ccc3ccccc3c2)no1`, the “% Inhibition” value amounted to 19% and the Z score is -2.22.

For `CC1CCC(O)(CS(=O)(=O)Cc2nccs2)CC1` (stereo unspecified), the “% Inhibition” value is given as -8% and the Z score is 1.13.

On to `Cn1cnnc1CNC[C@H](O)c1ccc(Cl)cc1`, for which the “% Inhibition” value is given as -8% and the Z score amounted to 1.54.

With `c1nc(NCCC2CCCCC2)c2cnoc2n1`, the “% Inhibition” value is on record as 7% and the Z score is reported as -0.88.

On to `COc1ccc(-c2cc(C(=O)N[C@H]3CCN(c4ccc(=O)[nH]n4)C3)c(C)n2C)cc1`, for which the “% Inhibition” value was 82% and the Z score is listed as -5.36.

Turning to `COc1ncc(C(=O)NCCCn2ccnc2)cn1`, the “% Inhibition” value is on record as -14% and the Z score turned out to be 1.29.

Consider `c1cc(-c2nc3cc4ccccc4cc3[nH]2)nc(-c2nc3cc4ccccc4cc3[nH]2)c1`, for which the “% Inhibition” value is given as 100% and the Z score was -18.05.

`COC1CCC(CCNCc2ccccc2)CC1` (stereo unspecified): the “% Inhibition” value is reported as -15% and the Z score is 2.25.

As for `COc1ccc(-c2cncc(CN3CCCC3)c2)cc1OC`, the “% Inhibition” value is on record as -9% and the Z score is given as 1.71.

With `Cc1nc(N(C)C)cc(N2CCN(C(=O)C3CCCC3)CC2)n1`, the “% Inhibition” value was -17% and the Z score was 1.88.

For the compound `CC(C)[C@H]1CN(C(=O)c2nc(C(F)(F)F)n3c2CCCC3)CCN1`, the “% Inhibition” value is listed as -15% and the Z score is 1.9.

Regarding `COc1ccccc1N(C)Cc1c(C)noc1C`, the “% Inhibition” value is 7% and the Z score is -0.98.

On to `CC(C)c1ccc2ncnc(N[C@H]3CCc4[nH]cnc4C3)c2c1`, for which the “% Inhibition” value is listed as 96% and the Z score is -17.94.

As to `C[C@@H](C1CC1)N(CC(=O)Nc1ccc(F)cc1F)C1CC1`, the “% Inhibition” value was -12% and the Z score turned out to be 1.76.

`CCc1cc2c(N3CC(c4ncc(C5CC5)cn4)C3)ncnc2s1`: the “% Inhibition” value is 0% and the Z score came to -0.06.

With `CC[C@H]1CN2C=NC(N3CCN(C(=O)Nc4cc(F)cc(F)c4)CC3)=CC2=N1`, the “% Inhibition” value was determined as 68% and the Z score was -4.25.

Consider `Cc1nsc2ncc(C(=O)N3CCC(C)CC3)c(N3CCC(C(=O)Nc4cc(F)ccc4F)CC3)c12`, for which the “% Inhibition” value is listed as 60% and the Z score is on record as -4.06.

Take `CC(C)c1nccn1CC(=O)NC(C1CC1)C1CC1`: the “% Inhibition” value was 1% and the Z score is recorded as -0.12.

On to `Cc1ccc(S(=O)(=O)c2c(N)n(-c3ccc4c(c3)OCCO4)c3nc4ccccc4nc23)cc1`, for which the “% Inhibition” value is recorded as 6% and the Z score was -0.5.

As for `Cc1cc(C(=O)N[C@@H](C)c2nc(-c3cccnc3)cs2)cc(O)n1`, the “% Inhibition” value is 51% and the Z score is recorded as -3.53.

Consider `CCOC(=O)c1nc(NCC2CCN(Cc3ccccc3F)CC2)c2ccccc2n1`, for which the “% Inhibition” value is recorded as -6% and the Z score was determined as 1.09.

Take `O=C(Nc1cc(N2CCCS2(=O)=O)ccc1O)c1cccc(Oc2cccc(C(F)(F)F)c2)c1`: the “% Inhibition” value is recorded as 99% and the Z score is given as -18.11.

`COc1cc(-c2cc(-c3cccnc3)c3c(ccc4ccccc43)n2)cc(Cl)c1O`: the “% Inhibition” value stood at 18% and the Z score was -2.48.

`COc1ccc(NC(=O)C2(N(Cc3ccccc3)C(=O)Cn3nnc4ccccc43)CCCCC2)cc1`: the “% Inhibition” value is reported as 44% and the Z score is given as -1.28.

For `CC(C)Cc1ccc(CN2CCN([C@H]3CCNC3)CC2)s1`, the “% Inhibition” value amounted to -6% and the Z score is reported as 0.81.

For `CC(C)c1nccn1CCC(=O)N1CC[C@H](N)C1`, the “% Inhibition” value was determined as 6% and the Z score is -0.94.

For the compound `O=C1c2ccc(O)cc2C(=O)N1c1ccc(N(c2ccccc2)c2ccc(N3C(=O)c4ccc(O)cc4C3=O)cc2)cc1`, the “% Inhibition” value is 8% and the Z score stood at -1.03.

With `CC(=O)Nc1ccnc(Cc2ccccc2)n1`, the “% Inhibition” value worked out at -8% and the Z score is listed as 1.29.

`CC1CCCN(C(=O)C2CCC2)C1CN` (stereo unspecified): the “% Inhibition” value is given as -3% and the Z score is reported as 0.43.

For the compound `C[C@H](Nc1nc(N(C)C)nc2ccccc12)c1ccccc1`, the “% Inhibition” value is listed as -5% and the Z score is on record as 0.67.

`COc1ccc(Nc2nc(N3CCCC3)nc3c2cnn3C)cc1Cl`: the “% Inhibition” value is 27% and the Z score is listed as -3.01.

In the case of `Cc1ccccc1Cn1cnc2c1c(=O)n(C1CC1)c(=O)n2-c1ccccc1C`, the “% Inhibition” value is recorded as 5% and the Z score turned out to be -0.48.

Consider `Cc1cccc(CN2C[C@@H](O)C[C@H]2c2nnc3n2CCN(C(=O)C(C)C)C3)c1`, for which the “% Inhibition” value is recorded as 4% and the Z score is given as -0.68.

Consider `CNc1cc(C)nc(N2C[C@H](C)[C@@](O)(C3CC3)C2)n1`, for which the “% Inhibition” value is given as 7% and the Z score worked out at -1.4.

For `O=C(NCC(O)c1ccccc1Cl)C1CCCN1` (stereo unspecified), the “% Inhibition” value is 1% and the Z score was determined as -0.1.

As to `CC(C)(C(=O)N[C@H]1CCN(Cc2cccnc2)C[C@@H]1O)N1CCOCC1`, the “% Inhibition” value is reported as -3% and the Z score was determined as 0.41.

With `COc1ccccc1N1CCN(C(=O)[C@H](C)n2ccnc2)CC1`, the “% Inhibition” value is -19% and the Z score is recorded as 2.94.

For `COc1cccc(S(=O)(=O)N2CCCN(Cc3ccncc3)[C@H](c3ccccc3)CC(=O)NCC2)c1`, the “% Inhibition” value is reported as 92% and the Z score was -7.9.

For the compound `CCC(=O)Nc1ccc(Oc2c(C)c(C(=O)O)nn2-c2ccccc2CC)c(S(=O)(=O)NCC(C)C)c1`, the “% Inhibition” value was determined as 97% and the Z score is reported as -9.77.

Turning to `CC(C)c1cnc(NCCCC[C@H]2CCCO2)nc1`, the “% Inhibition” value is listed as 48% and the Z score was 0.41.

On to `Cc1ccc(NCc2n[n+](CC(=O)c3ccccc3)c3n2CCCCC3)cc1`, for which the “% Inhibition” value is -40% and the Z score came out at 4.69.

As to `CCn1cc(CN2CC[C@H]3C(=O)NCCCCCCN(Cc4ccncc4)[C@@H]3C2)c(C)n1`, the “% Inhibition” value turned out to be 2% and the Z score is -0.2.

For the compound `CCOC(=O)c1c(-c2ccccc2)n(C)c2cc(-c3cccnc3)c(O)cc12`, the “% Inhibition” value worked out at 9% and the Z score was -1.7.

Turning to `Cc1ccc2c(c1)CCCN2C(=O)c1ccoc1`, the “% Inhibition” value is given as 4% and the Z score was -0.72.

With `COC(=O)CC(C)NC(=O)CC(C)NC(=O)C1CCCC1` (stereo unspecified), the “% Inhibition” value worked out at -9% and the Z score was 1.14.

As for `CN(C(=O)OC(C)(C)C)[C@H]1CCCN(C(=O)c2ccn(C)c(=O)c2)C1`, the “% Inhibition” value is 3% and the Z score is -0.37.

In the case of `NC(=O)NCCC[C@@H]1NC(=O)[C@H](Cc2ccccc2)NC1=O`, the “% Inhibition” value is reported as -12% and the Z score is 1.78.

Take `COc1cccc(C(=O)N2CCC([C@]3(CCC(C)C)NC(=O)N(CCN(C)C)C3=O)CC2)c1OC`: the “% Inhibition” value is listed as -8% and the Z score was 1.37.

As for `CN1CCC(N(CCc2ccccc2)C(=O)c2cccc3cnccc23)CC1`, the “% Inhibition” value came out at -4% and the Z score was 0.65.

As to `COc1nc(NC[C@H]2CCCN2C(C)C)ncc1F`, the “% Inhibition” value stood at 64% and the Z score is listed as -12.06.

With `O=C(C[n+]1ccccc1-c1nc(-c2ccc(Cl)cc2)cs1)c1ccccc1`, the “% Inhibition” value was -7% and the Z score is reported as 1.

With `O=C(N[C@H]1C[C@@H]2C[C@H]1N(C(=O)c1ccccc1C(F)(F)F)C2)c1cccnc1`, the “% Inhibition” value is 35% and the Z score was -3.96.

In the case of `O=C(Cc1n[nH]c(=O)c2ccccc12)N[C@H]1CCCc2c1[nH]c1c(Cl)cccc21`, the “% Inhibition” value is 3% and the Z score is -0.39.

For the compound `CCc1ncc(CN2CCC[C@H](NC(=O)CN3CCOC3=O)CC2)cn1`, the “% Inhibition” value was 9% and the Z score is given as -1.74.

In the case of `Cn1cc(C(=O)N[C@H]2CCN(c3ccc(F)c(Cl)c3)C2)cn1`, the “% Inhibition” value is -3% and the Z score was found to be 0.57.

For `COc1ccc(-c2nccn3cc(C(=O)N4CCCC4)nc23)cc1`, the “% Inhibition” value is 26% and the Z score is on record as -2.95.

As for `Cc1nn(C)c(C)c1CC(=O)N1CCC2(CCC2)S(=O)(=O)CC1`, the “% Inhibition” value was -5% and the Z score worked out at 0.46.

Consider `O=C(Nc1cnc2ccccc2c1)c1ccccc1C(=O)c1ccc(F)cc1`, for which the “% Inhibition” value came to 93% and the Z score is reported as -10.24.

As for `OC(CN1CCOC2CCCCC21)Cn1cccn1` (stereo unspecified), the “% Inhibition” value is recorded as -5% and the Z score is recorded as 0.7.

Turning to `COc1ccc2c(c1)C(=O)N(Cc1ccccc1)C(=O)C2(C)C`, the “% Inhibition” value came to -10% and the Z score is 1.06.

On to `CCOc1ccc([C@@]2(O)CN3CCCCCC3=[N+]2c2ccc(C)cc2)cc1`, for which the “% Inhibition” value worked out at 1% and the Z score is recorded as -0.19.

Take `O=C(Cc1ccc(Cl)cc1)Nc1cnc(-n2ccnc2)nc1`: the “% Inhibition” value came out at 4% and the Z score is on record as -0.61.

As for `CC(CCc1cccn1C)NC(=O)NC1CCN(c2cnn(C)c2)C1` (stereo unspecified), the “% Inhibition” value turned out to be -1% and the Z score is recorded as 0.08.

For `O=C(NCCn1ccnc1)c1[nH]nc(C2CC2)c1Cl`, the “% Inhibition” value is listed as -9% and the Z score came to 1.61.

`CC(C)(C)OC(=O)N1CCC2(CC1)NN=C1C=C(N3CCN(c4ccccc4F)CC3)N=CN12`: the “% Inhibition” value was determined as 50% and the Z score is 1.26.

In the case of `O=C1N[C@H]2C[C@@H](C(=O)NC[C@H]3O[C@H](CCOc4ccccc41)CC[C@@H]3O)N(Cc1ccc3c(c1)OCO3)C2`, the “% Inhibition” value is recorded as 26% and the Z score is given as -2.92.

With `NC(=NCc1csc2ccccc12)N1CCN(c2nccs2)CC1`, the “% Inhibition” value worked out at 5% and the Z score is -0.56.

Take `CCCN(CCC)C(=O)CN1CCN(Cc2ccc3c(c2)CCO3)CC1`: the “% Inhibition” value is listed as -11% and the Z score is recorded as 1.43.

`Cc1cccc([C@@H](NC(=O)Nc2ncco2)C(F)(F)F)c1`: the “% Inhibition” value turned out to be 54% and the Z score was 1.59.

For the compound `CN1CCN(C2(CNC(=O)Nc3ccccc3C(F)(F)F)CCCC2)CC1`, the “% Inhibition” value is -2% and the Z score was 0.33.
